PAFAH2 FP inh: PAFAH2 (human) inhibition. AID 492956. Q99487. inhibition, % at 3.39 µM. 340,000 tested, 0.99% active. recombinant PAFAH2, FP-rhodamine activity probe, fluorescence polarization;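 active means inhibition above the mean over all tested compounds plus 3 SD, cut at about 30% in these data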;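 further: inhibitors block probe labeling of enzyme so polarization drops; 0% = enzyme with DMSO and 100% = wells lacking PAFAH2 protein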
PAFAH1B2 inh: PAFAH1B2 (human) inhibition; 340,000 tested, 1.2% active; inhibition, % at 3.39 µM; recombinant PAFAH1B2, FP-rhodamine activity probe, fluorescence polarization; P68402; AID 492953;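 active means inhibition above the mean of all tested compounds plus 3 SD, cut at about 24% in these data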;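 further: 0% = enzyme with DMSO and 100% = wells lacking PAFAH1B2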
E coli Lon inh: E. coli protease La inhibition | P0A9M0 | purified E. coli Lon protease, fluorescence polarization | inhibition, % at 7.94 µM | 360,000 tested, 0.42% active; in the data active means inhibition above about 13%, passing the limit was not always enough;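 further: 0% = enzyme with probe and DMSO and 100% = no enzyme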
pPAFAH inh: inhibitors of human plasma PAF acetylhydrolase (pPAFAH); Q13093; AID 463082; recombinant pPAFAH, FP-rhodamine probe fluorescence polarization; inhibition, % at 3.39 µM; 330,000 tested, 1.5% active;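 active means inhibition above the mean inhibition across the screen plus 3 SD, cut at about 25% in these data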;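 further: inhibitors block binding of the rhodamine activity-based probe so polarization drops; 0% = enzyme with DMSO and 100% = wells lacking pPAFAH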
Target sequence (Q13093 whole entry, looked up): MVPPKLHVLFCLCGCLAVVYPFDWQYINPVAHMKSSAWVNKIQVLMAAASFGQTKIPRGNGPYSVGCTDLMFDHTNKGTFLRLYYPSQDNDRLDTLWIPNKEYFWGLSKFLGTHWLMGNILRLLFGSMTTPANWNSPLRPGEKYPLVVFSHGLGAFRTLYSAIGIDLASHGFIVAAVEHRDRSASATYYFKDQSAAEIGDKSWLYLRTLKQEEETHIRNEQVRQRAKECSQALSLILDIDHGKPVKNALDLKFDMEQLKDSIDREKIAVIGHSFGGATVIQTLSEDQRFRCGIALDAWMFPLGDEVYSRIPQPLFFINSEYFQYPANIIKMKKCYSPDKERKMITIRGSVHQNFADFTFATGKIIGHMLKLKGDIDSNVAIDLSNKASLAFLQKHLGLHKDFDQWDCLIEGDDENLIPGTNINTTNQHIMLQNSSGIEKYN
PAFAH1B3 inh: inhibitors of human PAFAH1B3. Q15102. recombinant PAFAH1B3, FP-rhodamine probe, fluorescence polarization. inhibition, % at 3.39 µM. 340,000 tested, 0.28% active. AID 492972;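 active means inhibition above the screen-wide average of all tested compounds plus 3 SD, cut at about 25% in these data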;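 further: 0% = enzyme with DMSO only and 100% = wells lacking PAFAH1B3 protein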
Target sequence (Q15102 whole entry, looked up): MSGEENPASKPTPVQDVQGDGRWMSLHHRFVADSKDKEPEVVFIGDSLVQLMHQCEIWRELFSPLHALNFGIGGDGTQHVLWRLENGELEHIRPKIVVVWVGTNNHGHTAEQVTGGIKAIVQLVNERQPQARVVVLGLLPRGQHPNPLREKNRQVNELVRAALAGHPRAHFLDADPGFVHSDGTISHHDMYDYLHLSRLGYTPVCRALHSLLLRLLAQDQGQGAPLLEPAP
Rin1-Abl PPI inh: human Rin1-Abl interaction inhibition; TR-FRET Rin1/Abl binding, biochemical; inhibition, % at 7.35 µM; 360,000 tested, 0.4% active; in the data active means inhibition above about 5%, passing the limit was not always enough
E coli Lon conf: E. coli Lon inhibition confirmation | 1,400 tested, 31% active | purified E. coli Lon, fluorescence polarization | AID 602230 | inhibition, % at 7.94 µM | shares compounds with E coli Lon inh; in the data active means inhibition above about 16%;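 further: 0% = enzyme with probe and DMSO and 100% = no enzyme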
The depositor's hits bear a star; x = not tested or not shown; + = active, no number. Shown are actives, neighbours in structure and some others; about 3.1% of the full set was active somewhere.

SMILES | PAFAH2 FP inh | PAFAH1B2 inh | E coli Lon inh | pPAFAH inh | PAFAH1B3 inh | Rin1-Abl PPI inh | E coli Lon conf
CCCn1c(N)c(C(=O)COC(=O)CCNS(=O)(=O)c2ccccc2F)c(=O)[nH]c1=O | 7 | 2 | -3 | 11 | 6 | 1 | x
CC(=O)[C@@]1(O)Cc2c(O)c3c(c(O)c2[C@H](O[C@H]2C[C@H](N)[C@H](O)[C@H](C)O2)C1)C(=O)c1ccccc1C3=O | x | x | + | x | x | -14 | +
CCN(CC)c1ccc(C=Nc2ccc(N(C)C)cc2)c(O)c1 | -14 | -16 | 5 | 16 | -23 | 7 | x
Cc1cccc(Nc2nc(N)nc(CN3CCN(Cc4ccc5c(c4)OCO5)CC3)n2)c1 | -1 | 1 | 19* | 4 | 1 | -2 | -1
CC(C)(C)n1nnnc1CN(Cc1ccco1)Cc1cc2cc3c(cc2[nH]c1=O)OCO3 | 3 | -1 | 6 | 4 | 10 | 0 | x
O=Cc1ccc2noc(-c3ccc(F)cc3)c2c1 | 2 | 5 | 20* | 4 | 6 | 0 | 110*
COc1ccc(C(=O)NC(=S)NCc2cccnc2)cc1OC | -8 | 0 | -12 | -1 | 2 | 3 | x
N#Cc1cccc(NC(=O)CSc2ccc3c4c(cccc24)C(=O)c2ccccc2-3)c1 | 36* | 30* | 22* | 23 | 27* | 2 | 94*
CCNC(=S)N=Nc1c(O)[nH]c2ccc(C(C)C)cc12 | -5 | 3 | 23* | 7 | 6 | -6 | 20*
O=C(Nc1ccc2c(c1)OCCO2)c1ccco1 | 6 | 0 | -3 | -2 | 8 | -4 | x
CC(=O)c1c(C)n(-c2ccccc2Br)c2ccc(O)cc12 | -22 | 3 | -22 | x | 15 | 2 | x
CCOC(=O)c1cc2c(ccn2C)n1CC(=O)N1CCC(Cc2ccccc2)CC1 | 7 | -4 | 20* | 20 | -4 | -2 | 10
C[C@@H]1CN([C@H](C)CO)C(=O)c2c(c3ccccc3n2C)-c2ccccc2CO[C@H]1CN(C)Cc1ccccc1 | x | x | 17* | x | x | -2 | -8
CCc1cc(C(=O)Nc2ccc(OC)nc2)sc1C | -2 | -3 | 50* | 4 | 8 | 2 | 5
O=C(COC(=O)C1=Cc2ccccc2OC1)NCc1ccco1 | 20 | -7 | -1 | 4 | -4 | 3 | x
C/C(=N/NC(=O)CN1CCN(Cc2ccccc2Cl)CC1)c1ccco1 | 0 | 0 | 13 | 7 | -3 | -1 | x
CCCc1cc(=O)oc2c(CN3CCCC3)c(O)c(Cl)cc12 | 6 | 4 | 22* | 2 | 4 | -2 | -13
CCN(C(=O)COC(=O)Cn1cnc2c1c(=O)n(C)c(=O)n2C)C1CCS(=O)(=O)C1 (configuration not stated) | -5 | -8 | 0 | -6 | 8 | 3 | x
Cc1cc(OC(C)C(=O)NC(Cc2c[nH]c3ccc(O)cc23)C(=O)O)c2c(C)cc(=O)oc2c1 (configuration not stated) | 2 | 5 | -5 | 1 | -1 | 3 | x
Nc1ccccc1C(=O)NN=Cc1cccnc1 | x | x | 21* | x | x | -1 | -10
Cc1cccc(N2N=C(C(=O)O)CCC2=O)c1 | -1 | -6 | 37* | 4 | 2 | 5 | 2
O=C(O)CCC1(C(=O)O)OCCc2ccccc21 (configuration not stated) | 0 | 1 | 17* | 3 | 5 | -2 | -2
CCCS(=O)(=O)NC(=O)C1(C)CCCN(C(=O)CSc2ccccc2)C1 (configuration not stated) | x | x | -6 | x | x | -5 | x
COc1cc(/C=N/NC(=O)COc2ccc(-n3cnnn3)cc2)ccc1OCC(N)=O | 7 | 5 | 22* | -2 | 4 | 0 | -3
COc1ccc(C(=O)NCC(=O)OCC(=O)Nc2cc(OC)ccc2OC)cc1 | -5 | 3 | 1 | 0 | 7 | 1 | x
SMILES | PAFAH2 FP inh | PAFAH1B2 inh | E coli Lon inh | pPAFAH inh | PAFAH1B3 inh | Rin1-Abl PPI inh | E coli Lon conf
c1ccc2nc(-c3ccc4c(c3)OCO4)ccc2c1 | 5 | 6 | 2 | 0 | 6 | -1 | x
Cc1ccc(S(=O)(=O)NNC(=S)Nc2ccccc2)cc1 | 6 | 16 | 22* | 0 | 2 | 0 | -6
Cc1ccc(CCNC(=O)CN2C(=O)COc3ccc(S(=O)(=O)N4CCOCC4)cc32)cc1 | 8 | 10 | -13 | -3 | 3 | 2 | x
O=C(NCC1CCCN1S(=O)(=O)c1cccs1)C(=O)Nc1ccccc1Cl (configuration not stated) | 3 | 3 | 22* | 2 | 10 | 1 | -15
Cc1cc(C)c(NC(=O)C(C)N2CCCCCC2)c(C)c1 (configuration not stated) | 1 | 7 | 71* | 2 | 10 | -2 | -5
O=C(CN(C(=O)Cn1nnc(-c2ccc(F)cc2)n1)c1ccc(F)cc1)NC1CCCC1 | 12 | 1 | 18* | 0 | 5 | 0 | 1
CCOC(=O)C1=C(SCC(=O)Nc2ccccc2)NC(=O)C(C#N)C12CCCCC2 (configuration not stated) | 4 | 19 | 7 | 2 | 3 | -5 | x
O=C(Cc1ccc(Cl)c(Cl)c1)Nc1ccc(S(=O)(=O)Nc2ncccn2)cc1 | -1 | 5 | 13 | 7 | -1 | 2 | x
Cn1nc([N+](=O)[O-])c(C(C#N)c2nc3ccccc3n2C)c(Cl)c1=O (configuration not stated) | 10 | 6 | 22* | 18 | 1 | 1 | 33*
C#CCOCCOCCOCCNc1nc(N2CCN(C(=O)CCCCCCCCCCNC(=O)Cn3cc(CCCCCN)nn3)CC2)nc(N2CCN(C(=O)CCCCCCCCCCNC(=O)[C@@H](CCC(=O)O)n3cc(CCCCCN)nn3)CC2)n1 | -1 | 1 | 0 | 11 | 1 | 6 | x
COc1ccc(C2C(C(=O)O)c3ccccc3C(=O)N2C)cc1Br (configuration not stated) | -1 | 1 | 19* | 2 | 8 | -1 | -458
O=C(CCCC(=O)c1ccccc1)Nc1ccc(F)cc1 | 7 | -3 | 4 | 2 | 2 | 3 | x
COc1ccccc1-c1nc2n(n1)C(c1ccc(Cl)cc1)C(C(N)=O)=C(C)N2 (configuration not stated) | -11 | -2 | 16* | -3 | 6 | -2 | -8
C[C@@]12CCC3[C@@](CCC4[C@@]3(C)CCC[C@@]4(C)C(=O)N3CCCCC3)(CC1=O)C2 (some centres not stated) | 3 | 9 | 28* | 4 | -9 | 2 | 7
COc1ccc(OC[C@@H](O)CNC(=O)c2cccc3c2C(=O)c2ccc(Cl)cc2S3(=O)=O)cc1 | 6 | 3 | 4 | 2 | 3 | -1 | x
COc1ccc(CCNC(=O)CCNC(=O)c2ccco2)cc1OC | 1 | -4 | 22* | 2 | 1 | 1 | -4
Cc1ccc(NC(=O)CSCC(=O)N(C)CC(=O)Nc2ccccc2C(F)(F)F)cc1 | 4 | 4 | -11 | x | 4 | -1 | x
COc1cc(OC)c(NC(=O)Nc2ccc(OC)c(OC)c2)cc1Cl | -11 | 2 | 5 | 1 | -1 | 1 | x
O=C1C(NS(=O)(=O)c2cccs2)=C(N2CCN(c3cccc(C(F)(F)F)c3)CC2)C(=O)c2ccccc21 | 14 | 7 | 22* | 17 | 8 | -4 | -1
O=C(C[C@H]1C/C=C\CC[C@H](Cc2ccc(F)cc2)C(=O)OC[C@H]2CCCN2C1=O)N[C@H](CO)Cc1ccccc1 | 8 | 7 | -4 | 9 | 6 | 0 | x
O=C(Nc1ccc(Cl)c(Cl)c1)c1ccc(Cn2c(=O)[nH]c3ccsc3c2=O)cc1 | -45 | -25 | 27* | -29 | -50 | -8 | 15
